{"source": "PubChem BioAssay (NCI)", "note": "This is part of a sample that, as a whole, favours compounds with a hit. Of some 79,000 tested, about 15% had one in any assay. Unmarked numbers belong to inactive results. Calls of active or inactive are those of the source. Rule as the data show it: active = growth inhibition above about 70%; inactive = the rest.", "data": [{"test": "NCI Yeast Anticancer Drug Screen. Data for the rad52 strain (AID 147);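 also: 0% = growth of vehicle-treated control cultures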", "details": "S. cerevisiae rad52 mutant growth inhibition; at 11.0 µM; hits give high values", "procedure,_shortened": "(§1)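 Yeast strain carrying a DNA damage repair alteration was exposed to test compounds. Growth inhibition was measured relative to vehicle-treated controls.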", "values": [{"molecule": "O=C1/C(=C/c2ccccc2)CCCC1CN1CCCCC1", "note": "(stereo not drawn)", "growth inhibition": "56%"}, {"molecule": "C#CCN(Cc1ccc2nc(N)[nH]c(=O)c2c1)c1ccc(C(=O)NC(CCC(=O)O)C(=O)O)cc1", "note": "(stereo not drawn)", "growth inhibition": "28%"}, {"molecule": "CCOC1(c2cccc([N+](=O)[O-])c2)c2ccccc2Oc2ccccc21", "growth inhibition": "4%"}, {"molecule": "O=C(O)CNC(=S)Nc1ccccc1", "growth inhibition": "-22%"}, {"molecule": "N/C(=N/N=C/c1cc(Br)cc(Br)c1O)NO", "growth inhibition": "17%"}, {"molecule": "C[Si](C)(C)/C=C/CCNC(C#N)c1ccccc1", "note": "(stereo not drawn)", "growth inhibition": "48%"}, {"molecule": "CCCCCCCCCCCCCCCCOP(=O)(O)OCC(N)C(=O)O", "note": "(stereo not drawn)", "growth inhibition": "54%"}, {"molecule": "CC1=C(C(=O)NCc2ccccc2)C(c2ccccc2)C(C(=O)NCc2ccccc2)=C(C)N1", "growth inhibition": "-4%"}, {"molecule": "O=[N+]([O-])c1cc(S(=O)(=O)Nc2ccccc2)ccc1Nc1ccccc1", "growth inhibition": "95% (active)"}, {"molecule": "COc1cc2ccnc(-c3c4ccccc4c(N)c4c(OC)c(OC)ccc34)c2cc1OC", "growth inhibition": "60%"}, {"molecule": "CCOC(=O)C(Br)C(Br)c1ccccc1Cl", "note": "(stereo not drawn)", "growth inhibition": "83% (active)"}, {"molecule": "CCOC(=O)C1=C(C)NC(C)=C(C(=O)OCCNC(=O)c2ccc(N=[N+]=[N-])cc2)C1c1ccccc1C(F)(F)F", "note": "(stereo not drawn)", "growth inhibition": "13%"}, {"molecule": "Cc1cc(C)c(NC(=S)NC(=O)c2ccccc2)cc1C", "growth inhibition": "-54%"}, {"molecule": "CNCCCNc1c2ccccc2nc2cccc([N+](=O)[O-])c12", "growth inhibition": "90% (active)"}, {"molecule": "COc1c(O)c(C=O)c(Br)c(C=O)c1O", "growth inhibition": "17%"}, {"molecule": "Cc1c(C)c(C)c(CSC(=N)N)c(C)c1C", "growth inhibition": "-12%"}, {"molecule": "O=C(CSC(=S)N1CCCCC1)Nc1nc2c(s1)CCCC2", "growth inhibition": "6%"}, {"molecule": "CNC(=O)OCc1c(COC(=O)NC)c(-c2ccc(Cl)cc2)n2c1CCC2", "growth inhibition": "-28%"}, {"molecule": "CC(=O)OC1CC2C(C)(C)C(=O)C=C[C@]2(C)C2CCC3(C)C(=CCC3[C@H](CO)C[C@H](O)C(=O)C(C)(C)O)[C@]12C", "note": "(stereo partly drawn)", "growth inhibition": "-3%"}, {"molecule": "CCCCCCOC(=O)NCCOC(=O)Nc1ccccc1", "growth inhibition": "7%"}, {"molecule": "C[C](C)(C)[Ge]([O][Ge]([c]1ccccc1)[c]1ccccc1)([O][Ge]([c]1ccccc1)[c]1ccccc1)[C](C)(C)C", "growth inhibition": "53%"}, {"molecule": "CCc1c(Cl)c(C)cc(O)c1Cl", "growth inhibition": "8%"}, {"molecule": "Cc1nc(Nc2ccccc2[N+](=O)[O-])sc1C(=O)CC(=O)C(=O)Nc1c(C(C)C)cccc1C(C)C", "growth inhibition": "-1%"}, {"molecule": "O=[N+]([O-])c1cccc2nc3ccccc3c(NCCCn3ccnc3[N+](=O)[O-])c12", "growth inhibition": "86% (active)"}, {"molecule": "CCCCCCC(O)CNCc1ccnc2ccc(OC)cc12", "note": "(stereo not drawn)", "growth inhibition": "22%"}, {"molecule": "Cc1c2cccc(Sc3ccccc3)c2c2c3c(cccc13)[S+](c1ccccc1)C2", "note": "(stereo not drawn)", "growth inhibition": "96% (active)"}, {"molecule": "C=C1CCC(O)C/C1=C/C=C1\\CCCC2(C)C1CCC2C(C)CCCC(C)C", "note": "(stereo not drawn)", "growth inhibition": "-11%"}, {"molecule": "NC1=NNC2(C(N)=N1)c1ccccc1-c1ccccc12", "growth inhibition": "-16%"}, {"molecule": "COc1cc2cc3c4cc(OC)c(OC)cc4cc[n+]3c(C)c2cc1OC", "growth inhibition": "-16%"}, {"molecule": "COC(=O)NC1C(C)OC(OC2C/C=C(/C)C3C=CC4C(OC5CC(OC6CC(O)C(OC7CC(O)C(OC)C(C)O7)C(C)O6)C(O)C(C)O5)C(C)CC(C)C4C3(C)/C(O)=C3\\C(=O)OC4(CC(C)C(CO)=CC4/C=C\\2C)C3=O)CC1(C)[N+](=O)[O-]", "note": "(stereo not drawn)", "growth inhibition": "41%"}, {"molecule": "O=C1CSC(c2cccc(Cl)c2)N1c1ccc(-c2ccc(-n3c(-c4ccccc4)nc4ccccc4c3=O)cc2)cc1", "note": "(stereo not drawn)", "growth inhibition": "8%"}, {"molecule": "CCOC(=O)C(C(=O)OCC)=P(c1ccccc1)(c1ccccc1)c1ccccc1", "growth inhibition": "2%"}, {"molecule": "COc1ccc(N=CN(C)C)c(C)c1", "growth inhibition": "0%"}, {"molecule": "Cc1cc(S(=O)(=O)Nc2nnc3cnc4ccccc4n23)c(S)cc1Cl", "growth inhibition": "4%"}, {"molecule": "O=C(Oc1ccc2c(c1)CN(Cc1ccccc1)CO2)c1ccccc1", "growth inhibition": "8%"}, {"molecule": "CN(C)[C@@H]1C(=O)C(C(N)=O)=C(O)[C@@]2(O)C(=O)C3=C(O)c4c(O)cccc4C[C@H]3C[C@@H]12", "growth inhibition": "17%"}, {"molecule": "O=[N+]([O-])c1ccc2c(c1)/C(=N/N=C1c3ccccc3Cc3ccccc31)c1cc([N+](=O)[O-])cc([N+](=O)[O-])c1-2", "growth inhibition": "91% (active)"}, {"molecule": "Cc1nc2c(Br)cc(Br)cc2c(=O)n1-c1ccccc1NC1OCC(O)C(O)C1O", "note": "(stereo not drawn)", "growth inhibition": "25%"}, {"molecule": "Cc1cc(N(CCOS(C)(=O)=O)CCOS(C)(=O)=O)ccc1C=Nc1ccc(-c2nc(Cc3ccccc3)sc2C)cc1", "growth inhibition": "84% (active)"}]}, {"test": "NCI Yeast Anticancer Drug Screen. Data for the rad52 strain (AID 147)", "details": "S. cerevisiae rad52 mutant growth inhibition; at 33.0 µM; hits give high values", "procedure,_shortened": "as §1", "values": [{"molecule": "O=C1/C(=C/c2ccccc2)CCCC1CN1CCCCC1", "note": "(stereo not drawn)", "growth inhibition": "72% (active)"}, {"molecule": "C#CCN(Cc1ccc2nc(N)[nH]c(=O)c2c1)c1ccc(C(=O)NC(CCC(=O)O)C(=O)O)cc1", "note": "(stereo not drawn)", "growth inhibition": "73% (active)"}, {"molecule": "CCOC1(c2cccc([N+](=O)[O-])c2)c2ccccc2Oc2ccccc21", "growth inhibition": "10%"}, {"molecule": "O=C(O)CNC(=S)Nc1ccccc1", "growth inhibition": "54%"}, {"molecule": "N/C(=N/N=C/c1cc(Br)cc(Br)c1O)NO", "growth inhibition": "90% (active)"}, {"molecule": "C[Si](C)(C)/C=C/CCNC(C#N)c1ccccc1", "note": "(stereo not drawn)", "growth inhibition": "32%"}, {"molecule": "CCCCCCCCCCCCCCCCOP(=O)(O)OCC(N)C(=O)O", "note": "(stereo not drawn)", "growth inhibition": "98% (active)"}, {"molecule": "CC1=C(C(=O)NCc2ccccc2)C(c2ccccc2)C(C(=O)NCc2ccccc2)=C(C)N1", "growth inhibition": "-20%"}, {"molecule": "O=[N+]([O-])c1cc(S(=O)(=O)Nc2ccccc2)ccc1Nc1ccccc1", "growth inhibition": "91% (active)"}, {"molecule": "COc1cc2ccnc(-c3c4ccccc4c(N)c4c(OC)c(OC)ccc34)c2cc1OC", "growth inhibition": "86% (active)"}, {"molecule": "CCOC(=O)C(Br)C(Br)c1ccccc1Cl", "note": "(stereo not drawn)", "growth inhibition": "99% (active)"}, {"molecule": "CCOC(=O)C1=C(C)NC(C)=C(C(=O)OCCNC(=O)c2ccc(N=[N+]=[N-])cc2)C1c1ccccc1C(F)(F)F", "note": "(stereo not drawn)", "growth inhibition": "24%"}, {"molecule": "Cc1cc(C)c(NC(=S)NC(=O)c2ccccc2)cc1C", "growth inhibition": "-41%"}, {"molecule": "CNCCCNc1c2ccccc2nc2cccc([N+](=O)[O-])c12", "growth inhibition": "94% (active)"}, {"molecule": "COc1c(O)c(C=O)c(Br)c(C=O)c1O", "growth inhibition": "49%"}, {"molecule": "Cc1c(C)c(C)c(CSC(=N)N)c(C)c1C", "growth inhibition": "36%"}, {"molecule": "O=C(CSC(=S)N1CCCCC1)Nc1nc2c(s1)CCCC2", "growth inhibition": "41%"}, {"molecule": "CNC(=O)OCc1c(COC(=O)NC)c(-c2ccc(Cl)cc2)n2c1CCC2", "growth inhibition": "-22%"}, {"molecule": "CC(=O)OC1CC2C(C)(C)C(=O)C=C[C@]2(C)C2CCC3(C)C(=CCC3[C@H](CO)C[C@H](O)C(=O)C(C)(C)O)[C@]12C", "note": "(stereo partly drawn)", "growth inhibition": "11%"}, {"molecule": "CCCCCCOC(=O)NCCOC(=O)Nc1ccccc1", "growth inhibition": "7%"}, {"molecule": "C[C](C)(C)[Ge]([O][Ge]([c]1ccccc1)[c]1ccccc1)([O][Ge]([c]1ccccc1)[c]1ccccc1)[C](C)(C)C", "growth inhibition": "74% (active)"}, {"molecule": "CCc1c(Cl)c(C)cc(O)c1Cl", "growth inhibition": "22%"}, {"molecule": "Cc1nc(Nc2ccccc2[N+](=O)[O-])sc1C(=O)CC(=O)C(=O)Nc1c(C(C)C)cccc1C(C)C", "growth inhibition": "-5%"}, {"molecule": "O=[N+]([O-])c1cccc2nc3ccccc3c(NCCCn3ccnc3[N+](=O)[O-])c12", "growth inhibition": "94% (active)"}, {"molecule": "CCCCCCC(O)CNCc1ccnc2ccc(OC)cc12", "note": "(stereo not drawn)", "growth inhibition": "35%"}, {"molecule": "Cc1c2cccc(Sc3ccccc3)c2c2c3c(cccc13)[S+](c1ccccc1)C2", "note": "(stereo not drawn)", "growth inhibition": "95% (active)"}, {"molecule": "C=C1CCC(O)C/C1=C/C=C1\\CCCC2(C)C1CCC2C(C)CCCC(C)C", "note": "(stereo not drawn)", "growth inhibition": "4%"}, {"molecule": "NC1=NNC2(C(N)=N1)c1ccccc1-c1ccccc12", "growth inhibition": "16%"}, {"molecule": "COc1cc2cc3c4cc(OC)c(OC)cc4cc[n+]3c(C)c2cc1OC", "growth inhibition": "-20%"}, {"molecule": "COC(=O)NC1C(C)OC(OC2C/C=C(/C)C3C=CC4C(OC5CC(OC6CC(O)C(OC7CC(O)C(OC)C(C)O7)C(C)O6)C(O)C(C)O5)C(C)CC(C)C4C3(C)/C(O)=C3\\C(=O)OC4(CC(C)C(CO)=CC4/C=C\\2C)C3=O)CC1(C)[N+](=O)[O-]", "note": "(stereo not drawn)", "growth inhibition": "38%"}, {"molecule": "O=C1CSC(c2cccc(Cl)c2)N1c1ccc(-c2ccc(-n3c(-c4ccccc4)nc4ccccc4c3=O)cc2)cc1", "note": "(stereo not drawn)", "growth inhibition": "7%"}, {"molecule": "CCOC(=O)C(C(=O)OCC)=P(c1ccccc1)(c1ccccc1)c1ccccc1", "growth inhibition": "0%"}, {"molecule": "COc1ccc(N=CN(C)C)c(C)c1", "growth inhibition": "83% (active)"}, {"molecule": "Cc1cc(S(=O)(=O)Nc2nnc3cnc4ccccc4n23)c(S)cc1Cl", "growth inhibition": "17%"}, {"molecule": "O=C(Oc1ccc2c(c1)CN(Cc1ccccc1)CO2)c1ccccc1", "growth inhibition": "18%"}, {"molecule": "CN(C)[C@@H]1C(=O)C(C(N)=O)=C(O)[C@@]2(O)C(=O)C3=C(O)c4c(O)cccc4C[C@H]3C[C@@H]12", "growth inhibition": "97% (active)"}, {"molecule": "O=[N+]([O-])c1ccc2c(c1)/C(=N/N=C1c3ccccc3Cc3ccccc31)c1cc([N+](=O)[O-])cc([N+](=O)[O-])c1-2", "growth inhibition": "98% (active)"}, {"molecule": "Cc1nc2c(Br)cc(Br)cc2c(=O)n1-c1ccccc1NC1OCC(O)C(O)C1O", "note": "(stereo not drawn)", "growth inhibition": "44%"}, {"molecule": "Cc1cc(N(CCOS(C)(=O)=O)CCOS(C)(=O)=O)ccc1C=Nc1ccc(-c2nc(Cc3ccccc3)sc2C)cc1", "growth inhibition": "92% (active)"}]}]}
